Assay outcomes deposited in PubChem by Broad Institute.
SUMO Mot1 rescue: yeast Mot1-301 growth rescue at high temperature, primary screen, SUMOylation pathway inhibitor project, S. cerevisiae, ATP luminescence, 38.5C; S. cerevisiae Mot1-301 growth rescue; percent above DMSO median, 100 means doubled; growth rescue, % at 18.8 µM; 320,000 tested, 1% active; AID 2716, 2010;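 active = every valid replicate shows activation above 250% relative to neutral control wells; inactive = the rest, any valid replicate at or below 250%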;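 note: OY570 slx delta 5 strain wells were the positive control but not used for scaling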
NSD2 inh: NSD2 histone methyltransferase inhibitors, primary screen, biochemical, AlphaScreen, single concentration, set 2. Histone-lysine N-methyltransferase NSD2 (Homo sapiens), O96028. NSD2 peptide methylation, 120 min. inhibition, % at 12.5 µM. 310,000 tested, 0.54% active; in the data active = inhibition above about 50%
ALR inh: inhibitors of human ALR sulfhydryl oxidase, primary screen, biochemical, H2O2 detection, HRP-luminol luminescence, single point; FAD-linked sulfhydryl oxidase ALR (Homo sapiens), P55789; purified ALR, DTT oxidation; inhibition, % (no concentration beside the values); 290,000 tested, 3.8% active; AID 485317, 2010;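 active = mean replicate inhibition above about 79%, with every replicate also reaching it, limit read from the data; inconclusive = only one of the two criteria met; inactive = mean below limit and not every replicate reaching it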
Glyco luc inh: increase of ERlucT glycosylation luciferase signal, primary screen, N-linked glycosylation inhibitor project, D54 ERlucT cells, luminescence, set 2; D54 ERlucT glycosylation luciferase reporter, 24 h; percent of 100 nM tunicamycin response; reporter increase, % at 12.5 µM; 360,000 tested, 0.23% active; AID 588692, 2011;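 active = mean luciferase reporter signal, scaled so untreated is 0 and the glycosylation-blocking control 100, at or above a set limit in every replicate; inconclusive = mean reaches the limit but not every replicate does; inactive = mean below the limit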;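 note: luciferase carries N-glycosylation sites so blocking glycosylation raises the light; 0% = median of neutral control wells and 100% = median of 100 nM tunicamycin wells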
CASP6 VEID inh: human caspase-6 inhibitors, primary screen, biochemical, VEID-R110 fluorescence, single point, set 2; P55212; purified caspase-6, Z-VEID-R110 cleavage fluorescence; AID 686996, 2013; inhibition, % at 12.5 µM; 350,000 tested, 0.53% active;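 active = mean inhibition across replicates at least about 35%, with every replicate also reaching that limit, limit read from the data; inconclusive = only one of the two criteria met; inactive = neither criterion met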;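 note: 0% = median of neutral control wells and 100% = no fluorescence left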
CDK5 p35 inh: inhibitors of human CDK5/p35 kinase, primary screen, biochemical, single concentration; Recombinant CDK5/p35, ADP-Glo luminescence, 60 min; inhibition, % at 10 µM; 330,000 tested, 0.01% active; AID 488839, 2010;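 active = highest replicate inhibition of at least 50% and at least 75% of replicates reaching 50%; inconclusive = only one of the two criteria met; inactive = both criteria failed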;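 note: plate controls were DMSO neutral control for no effect and GW8510 at 10 µM for full effect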
Target sequence (Q00535 whole entry, looked up): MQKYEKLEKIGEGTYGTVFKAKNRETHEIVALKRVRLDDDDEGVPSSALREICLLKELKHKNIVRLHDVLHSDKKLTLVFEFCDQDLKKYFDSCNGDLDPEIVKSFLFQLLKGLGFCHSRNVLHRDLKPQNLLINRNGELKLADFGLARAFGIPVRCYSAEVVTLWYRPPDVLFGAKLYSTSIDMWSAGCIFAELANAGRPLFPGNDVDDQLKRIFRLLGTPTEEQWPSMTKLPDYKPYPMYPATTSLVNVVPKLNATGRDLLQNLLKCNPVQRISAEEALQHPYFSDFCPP
Target sequence (Q15078 whole entry, looked up): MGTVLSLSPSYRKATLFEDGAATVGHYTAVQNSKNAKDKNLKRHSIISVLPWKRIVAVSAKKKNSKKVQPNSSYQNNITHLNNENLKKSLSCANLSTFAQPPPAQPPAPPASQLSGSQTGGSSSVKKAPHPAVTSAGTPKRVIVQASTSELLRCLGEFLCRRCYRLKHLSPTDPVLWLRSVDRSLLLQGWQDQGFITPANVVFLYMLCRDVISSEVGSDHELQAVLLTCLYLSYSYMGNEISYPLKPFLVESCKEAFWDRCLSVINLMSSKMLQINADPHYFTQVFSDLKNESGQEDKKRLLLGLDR
The depositor's hits bear a star; i = inactive; u = inconclusive; x = no result given. An excerpt weighted towards active compounds, which were near 3.9% of everything screened.

SMILES | SUMO Mot1 rescue | NSD2 inh | ALR inh | Glyco luc inh | CASP6 VEID inh | CDK5 p35 inh
COc1cc2c(ccc3cc(OC)c(OC)c(O)c32)cc1O | 5 | x | 99* | -6 | 86* | 81*
COc1cc(C(=O)N/N=C(\C)c2ccc(NC(=O)Cc3ccccc3)cc2)ccc1O | 7 | -1 | 95* | 0 | 0 | 2
Cn1c(CCNC(=O)c2ccc(Cl)cc2)n[nH]c1=S | -2 | 5 | 96* | 1 | x | -2
O/N=C\c1ccc(-c2ccccc2)o1 | 4 | 0 | 78* | 2 | 0 | 0
Cc1n[nH]c(C)c1S(=O)(=O)N1CCN(S(=O)(=O)c2ccccc2C#N)CC1 | x | 0 | x | 0 | -2 | 1
CC(C)CSC1=NSC2=NC(=O)/C(=C\c3cccs3)C(=N)N12 | 53 | 8 | 27 | -2 | x | 0
O=C(c1ccc(OCC2CCCO2)cc1)N1CCc2ccccc2C1 (configuration not stated) | x | -7 | -3 | 1 | 1 | -1
Cc1ccc(C)c(N2CCN(C(=O)C3CCCN(S(=O)(=O)c4cnc[nH]4)C3)CC2)c1 (configuration not stated) | 284 | x | 97* | 3 | 7 | 0
O=C1CC(c2ccccc2)c2c(O)cc(O)cc2O1 (configuration not stated) | 136 | 3 | 27 | 0 | x | 0
Cc1noc(C)c1S(=O)(=O)Nc1ccc2c(c1)C(=O)N([C@H](C)CO)C[C@H](C)[C@H](CN(C)C(=O)c1ccccc1)OCCCC[C@@H](C)O2 | x | x | x | x | 1 | x
COc1cccc(C(=O)Nc2ccc3c(c2)OC[C@@H](C)N(C)C[C@H](C)[C@H](OC)CN(C)C3=O)c1 | x | x | x | x | 1 | x
Cc1cc(NC(=O)c2ccc(S(=O)(=O)Nc3ccccc3)cc2)no1 | x | -3 | 98* | 2 | x | -1
CC(C)(C)NC(=O)CN(C(=O)CCN1CCCc2ccccc21)C(C)(C)C | 6 | 4 | 94* | 2 | 0 | -2
N#C[C@@H]1[C@H](c2ccc(C#CCC3CCCC3)cc2)[C@@H](CO)N1C(=O)CN1CCOCC1 | x | x | x | x | 1 | x
Cn1ccnc1SCC(=O)c1c[nH]c2ccccc12 | -15 | -3 | 96* | -3 | 0 | 2
O=C(NCc1ccccc1Cl)C1CCCN(S(=O)(=O)c2cnc[nH]2)C1 (configuration not stated) | 294 | x | 94* | 0 | 0 | 2
C[C@@H]1CN([C@H](C)CO)C(=O)Cc2cc(NS(=O)(=O)c3cn(C)cn3)ccc2O[C@H]1CN(C)CC1CCCCC1 | x | x | x | x | 0 | x
Cc1nn(C)cc1-c1n[nH]c(=S)n1-c1ccc(Cl)cc1 | 25 | 3 | -1 | 2 | -2 | -4
S=C(Nc1ccccc1Cl)N1CCCC(c2ccccc2)=N1 | 74 | -2 | -15 | -2 | -2 | 0
COc1cccc(N2CCN(C3CC(=O)N(c4ccc(F)c(Cl)c4)C3=O)CC2)c1 (configuration not stated) | -5 | 0 | 32 | 0 | x | -3
C[C@H](CO)N1C[C@H](C)[C@H](CN(C)S(=O)(=O)c2cn(C)cn2)Oc2c(NC(=O)NC3CCCCC3)cccc2C1=O | x | x | x | x | 3 | x
CC(=O)N1[C@H](C(=O)NC2CCC2)[C@@H](CO)[C@@H]2Cn3c(ccc(-c4ccc(F)cc4)c3=O)[C@@H]21 | x | x | x | x | -2 | x
O=C(C[C@@H]1CC[C@@H]2[C@H](COC[C@@H](O)CN2C(=O)C2CC2)O1)NCc1ccccc1Cl | x | x | x | x | -4 | x
CCOC(=O)C1=C(C)NC(=O)NC1c1ccc(N(CC)CC)cc1 (configuration not stated) | 5 | x | 98* | -2 | -4 | 2
CNC[C@H]1Oc2c(NC(=O)c3ccc(-c4nccs4)cc3)cccc2C(=O)N([C@H](C)CO)C[C@@H]1C | x | x | x | x | -2 | x
SMILES | SUMO Mot1 rescue | NSD2 inh | ALR inh | Glyco luc inh | CASP6 VEID inh | CDK5 p35 inh
COc1ccc2[nH]c3c(Cl)ncnc3c2c1 | 6 | -4 | 47 | 4 | 3 | -1
O=C(O)CC/C(=C\c1ccccc1[N+](=O)[O-])c1nc2ccccc2s1 | 3 | 0 | 97* | 2 | 6 | 0
O=C1C(Cl)=C(Nc2ccc(O)cc2)C(=O)c2ccccc21 | -17 | 3 | 33 | -1 | 5 | -5
COc1cc(/C(C)=N/NC(=O)CSc2nc3ccccc3[nH]2)ccc1O | -6 | -3 | 99* | 2 | 5 | 0
O=C(c1cnn(C(=O)c2cccc(S(=O)(=O)N3CCOCC3)c2)c1)c1ccccc1O | 5 | 2 | 90* | 4 | 8 | 1
CCCNC(=O)N1CC2(CN(Cc3nccs3)C2)c2c([nH]c3cc(OC)ccc23)[C@@H]1CO | x | x | x | x | 0 | x
Cc1ccc(NC2CCCN(C(=O)c3ccnc(Cl)c3)C2)cc1C (configuration not stated) | 0 | -4 | 96* | 3 | -3 | 2
CC1(C)CC(Nc2ccc(Nc3ccccc3)cc2)CC(C)(C)N1 | 45 | 37 | 99* | -3 | -24 | 4
O=C(NC(=S)Nc1cccnc1)c1ccccc1 | -15 | -3 | 17 | 1 | -4 | 3
COc1cc(NC(=O)N2c3ccccc3Sc3ccccc32)c(C(=O)O)cc1OC | -9 | 16 | 99* | -1 | 3 | 0
Nc1nonc1-c1nc2ccccc2n1CC(=O)Nc1ccccc1 | 233 | 3 | -5 | 4 | -2 | 2
CN(C)C(=O)[C@H]1[C@H](CO)[C@H]2Cn3c(ccc(-c4cccc(F)c4)c3=O)[C@H]2N1C(=O)c1cnccn1 | x | x | x | x | -1 | x
Oc1ccc(N=Nc2ccc(Br)cc2)c(O)c1 | 13 | 11 | 99* | 4 | 4 | 0
O=C(Nc1ccc2c(c1)OCO2)N[C@H]1CC[C@@H](CCNC(=O)C2CC2)O[C@@H]1CO | x | x | x | x | 2 | x
COc1ccc(NC(=O)N(C)C[C@H]2Oc3ccc(NS(=O)(=O)c4ccccc4)cc3CC(=O)N([C@@H](C)CO)C[C@H]2C)cc1 | x | x | x | x | -1 | x
C[C@H]1CN([C@@H](C)CO)C(=O)c2cc(C#CC3CCCC3)cnc2O[C@@H]1CN(C)S(=O)(=O)c1cccc(F)c1 | x | x | x | x | 0 | x
COc1ccccc1N1CCN(CC(=O)Nc2sccc2C#N)CC1 | 7 | 2 | x | 1 | 6 | 0
CC(=O)c1ccc(N/N=C2/CCCNC2=O)cc1 | 3 | -4 | 99* | 1 | 0 | -3
COc1ccc(CN(C)C[C@@H]2Oc3c(NS(C)(=O)=O)cccc3C(=O)N([C@@H](C)CO)C[C@@H]2C)cc1 | x | x | x | x | -5 | x
CN(C)c1ccc(/C=N/NC(=O)CNC(=O)c2ccc3c(c2)OCCO3)cc1 | -12 | 4 | 98* | 1 | 4 | 2
Cc1ccsc1/C=N/N1CCN(c2ccccn2)CC1 | 14 | 15 | 99* | -2 | -2 | 1
Cc1cc(C(=O)Nc2cccc3c2O[C@H](CN(C)C(=O)Nc2ccc4c(c2)OCO4)[C@H](C)CN([C@H](C)CO)C3=O)n(C)n1 | x | x | x | x | 2 | x
